Records with an inconclusive call do not appear. Activity calls are given as the source filed them. Unless noted, calls follow the shape of the dose curve; as a rule, active = well fitted curve in the direction sought with a large enough effect; inconclusive = small, poorly fitted or top-dose-only effect, or another doubt; inactive = no such curve, though single readings can be large; an effect the other way counts as inactive or inconclusive.

Test [1] addresses Cytochrome P450 3A4 (Homo sapiens) (UniProt P08684). Briefly: qHTS Assay for Activators of Cytochrome P450 3A4 (AID 885). Also: nearly all actives have a fitted effect of over 65% in size. Put shortly:
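Quantitative HTS format: compounds preincubated with 20nM human CYP3A4 and Luciferin-PPXE substrate at KM, reaction started by NADPH regeneration, stopped after 60 min, luciferase luminescence read 20 min later.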
(In general: qHTS replaces the single test concentration by a dilution series.)

Test [2] in a line: Nrf2 qHTS screen for inhibitors: Validation (AID 493153; active = well fitted inhibition curve with a large enough effect in the main read-out, with a control signal flat, not every such curve was filed as active; also: potency is read from the fitted curve at half-maximal effect). As to conditions: A549 ARE-Fluc reporter, 18-24 h; Potency: luciferase luminescence; viability change: measured here: cytotoxicity max response. In a few lines:
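Luminescence from an ARE-firefly luciferase reporter in A549 cells gives Nrf2 inhibition; an earlier CellTiter-Fluor fluorescent read flags cytotoxicity. Cells in 5% FBS OPTI-MEM received compound dilution series for 18-24 h at 37°C.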

Test [3] in a line: Inducers of the Endoplasmic Reticulum Stress Response (ERSR) in human glioma: Validation (AID 504836). Also: 0% is about no effect. In a few lines:
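Stably transfected U87-MG glioma cells carrying a GRP78-based luciferase sensor; 16 h compound incubation. Luminescence end-point read 10 min after Bright-Glo addition at room temperature.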

A short description of test [4]: S16 Schwann cell PMP22 intronic element firefly luciferase assay (AID 624032).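 Also: plate controls were DMSO for no effect and PTC124 positive control mean for full effect; nearly all actives have a fitted effect of over 30% in size.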 In a few lines:
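Rat S16 Schwann cells stably carrying firefly luciferase driven by a PMP22 intronic element, in 10% FBS, treated 24 h at 37 C. ONE-Glo luminescence normalized to PTC124 control and DMSO (0%); curves classed by r2, magnitude and activity.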

The nature of test [5]: S16 Schwann cell PMP22 intronic element beta-lactamase assay (AID 624044; calls by dose curve;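 also: 0% = DMSO and -100% = potassium clavulanate positive control; nearly all actives have a fitted effect of over 15% in size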). As to conditions: S16 rat Schwann cells, PMP22 element beta-lactamase FRET, 24 h; ratio activity, negative = inhibition: at 38.3 µM (top of the series). Put shortly: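 Rat S16 Schwann cells with beta-Lac driven by a PMP22 intronic element, compound-treated 24 h at 37 °C. LiveBLAzer FRET B/G read: 460 nm normalized to potassium clavulanate vs DMSO; 535 nm FRET as viability; concentration-effect curves classified.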

The subject of another test is 7G8. Briefly: qHTS profiling for inhibitors of Plasmodium falciparum proliferation (AID 504749). Also: nearly all actives have a fitted effect of over 60% in size. Also: potency is read from the fitted curve at half-maximal effect.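 As to activity, negative = inhibition: 0% = DMSO vehicle and full inhibition = artemisinin control.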 As to conditions: P. falciparum in erythrocytes, SYBR Green DNA, 72 h; series mostly up to 28.7 µM. Put shortly:
(§1)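 P. falciparum-infected erythrocytes (0.3% parasitemia, 2.5% hematocrit) incubated with compound 72 h at 37 C, 5% CO2. Parasite DNA detected by SYBR Green after lysis, overnight at room temperature; normalised to 0.29 uM artemisinin and DMSO.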

The test system of another test is CP266. The test is described as above. The conditions noted are these: P. falciparum in erythrocytes, SYBR Green DNA, 72 h; series mostly up to 28.7 µM. Put shortly:
as §1

For the next test, the system named is DIV17. Described as above. The conditions noted are these: P. falciparum in erythrocytes, SYBR Green DNA, 72 h; series mostly up to 28.7 µM. In a few lines: as §1
A further test concerns TAB109. Described as above. The conditions noted are these: P. falciparum in erythrocytes, SYBR Green DNA, 72 h; series mostly up to 28.7 µM. Put shortly:
as §1

Another test concerns PC26. The description is as above. The conditions noted are these: P. falciparum in erythrocytes, SYBR Green DNA, 72 h; series mostly up to 28.7 µM. Put shortly:
as §1

A further test concerns W2. The test is described as above. As to conditions: P. falciparum in erythrocytes, SYBR Green DNA, 72 h; series mostly up to 28.7 µM. Put shortly: as §1
For test [6], the target named is ATP-dependent 6-phosphofructokinase (Trypanosoma brucei brucei) (UniProt O15648). Briefly: qHTS Assay to Find Inhibitors of T. brucei phosphofructokinase: hit validation (AID 492961). Also: % is scaled to controls: 0 for no effect and ±100 for the full control effect. Put shortly: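 Luminescence from ADP-Glo reports ADP generated as T. brucei PFK (1.25 nM) phosphorylates 0.5 mM fructose-6-phosphate using 0.1 mM ATP. Reactions ran 45 min at room temperature, pH 8.0.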
ATP-dependent 6-phosphofructokinase (Trypanosoma brucei brucei), sequence (O15648 whole entry, looked up): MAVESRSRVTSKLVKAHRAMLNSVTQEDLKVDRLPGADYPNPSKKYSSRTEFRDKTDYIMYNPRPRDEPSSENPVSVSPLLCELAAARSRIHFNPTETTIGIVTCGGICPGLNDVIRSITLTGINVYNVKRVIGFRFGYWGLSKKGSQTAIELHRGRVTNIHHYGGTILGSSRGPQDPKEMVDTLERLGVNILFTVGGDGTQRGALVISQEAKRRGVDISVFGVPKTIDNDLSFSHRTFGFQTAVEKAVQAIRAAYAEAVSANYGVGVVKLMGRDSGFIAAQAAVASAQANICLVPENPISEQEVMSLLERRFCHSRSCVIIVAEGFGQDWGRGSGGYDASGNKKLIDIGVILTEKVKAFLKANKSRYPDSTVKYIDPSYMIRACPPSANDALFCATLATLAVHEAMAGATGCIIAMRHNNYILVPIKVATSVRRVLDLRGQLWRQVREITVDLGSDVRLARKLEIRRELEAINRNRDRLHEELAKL

Cytochrome P450 3A4 (Homo sapiens), sequence (P08684 whole entry, looked up): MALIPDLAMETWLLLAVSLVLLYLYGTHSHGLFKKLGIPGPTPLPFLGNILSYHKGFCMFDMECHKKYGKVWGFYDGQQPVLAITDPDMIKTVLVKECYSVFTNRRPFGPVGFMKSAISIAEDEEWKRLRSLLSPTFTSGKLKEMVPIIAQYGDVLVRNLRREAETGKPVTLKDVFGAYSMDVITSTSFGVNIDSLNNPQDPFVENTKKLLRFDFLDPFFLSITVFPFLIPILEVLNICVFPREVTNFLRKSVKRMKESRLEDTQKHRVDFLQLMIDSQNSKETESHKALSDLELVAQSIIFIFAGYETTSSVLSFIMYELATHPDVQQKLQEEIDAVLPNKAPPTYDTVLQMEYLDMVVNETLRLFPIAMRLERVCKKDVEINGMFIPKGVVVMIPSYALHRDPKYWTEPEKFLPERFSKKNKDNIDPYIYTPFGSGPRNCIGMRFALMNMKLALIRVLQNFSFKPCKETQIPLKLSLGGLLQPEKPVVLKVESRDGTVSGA

In the case of `CC[C@@H](CO)Nc1nc(NCc2ccccc2)c2ncn(C(C)C)c2n1`, the Potency entry in test [1] is “inactive”. Besides, in [2], the Potency is 18.4 µM (active) and the viability change was -22.6%. Further, the compound was classed as inactive in test [3].
For `CC1OC(O[C@H]2C[C@@H](O)[C@]3(CO)[C@@H]4C(CC[C@]3(O)C2)[C@@]2(O)CC[C@H](C3=CC(=O)OC3)[C@@]2(C)C[C@H]4O)C(O)C(O)C1O` (stereo partly specified), the Potency result (in test [4]; in test [5]; in the test on 7G8; in the test with CP266; in the test with DIV17; with TAB109) was “inactive” throughout.
As for `Cc1ccc2c(c1)[C@@H]1CN(C)CC[C@H]1N2`, the Potency result in the test on 7G8, in the test on DIV17, in the test on PC26 and in the test with TAB109 was “inactive” each time.
Consider `C=C1Nc2ccccc2C(=O)N1c1ccccc1C`, for which the Potency entry (in test [4]; in the test with 7G8; in the test on CP266; in the test with DIV17; in the test on PC26; with TAB109) was “inactive” each time. In addition, in the test with W2, the Potency entry is “inactive”.
Take `CC12CCC3C4CCC(=O)C(O)=C4CCC3C1CCC2OC(=O)CCC1CCCC1` (stereo unspecified): the result in test [6] was inactive. The Potency entry (in test [4]; with CP266; with DIV17; in the test on PC26; with TAB109) was “inactive” each time.
With `Cc1cc(C)cc(C(=O)OC2CC3CCC(C2)N3C)c1` (stereo unspecified), the outcome in test [6] was inactive. Moreover, the Potency in the test on 7G8 was 8.91 µM (active). Also, the Potency result in the test with CP266 and with TAB109 was “inactive” in each case.
`CC(Cc1ccccc1)N(C)C` (stereo unspecified): the compound was called inactive in test [6]. The Potency result (in [4]; in the test on CP266; in the test with DIV17; in the test on PC26; in the test on TAB109) was “inactive” throughout.
As for `CN1C2CCC1C(C(=O)O)C(OC(=O)c1ccccc1)C2` (stereo unspecified), the Potency result (in [4]; in the test with 7G8; with CP266; with DIV17; in the test on PC26; in the test with TAB109) was “inactive” each time. The Potency entry in the test on W2 was “inactive”.
With `[S]=[Sb][S][Sb]=[S]`, the compound was called inactive in test [6]. Moreover, the Potency entry (in test [4]; in the test with 7G8; in the test with CP266; in the test on DIV17; with TAB109; with W2) was “inactive” each time.
